Assay outcomes as filed in PubChem.
A selection: hits, their analogues and other compounds. The true share with any hit is near 3.7%.
tim10-1 inh: inhibits growth of tim10-1 mutant yeast. AID 463190. inhibition, % at 20 µM. S. cerevisiae tim10-1 ts strain growth, BacTiter-Glo, 24 h. hit rate 2.2% among 330,000;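 active = inhibition of at least 40%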;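 note: mutant grown at 25 °C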
TIM10 inh: inhibits growth of TIM10 yeast strain | inhibition, % at 10 µM | S. cerevisiae TIM10 strain growth, BacTiter-Glo luminescence, 24 h | AID 463195 | hit rate 1.4% among 330,000;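 active = inhibition of 40% or more at the single tested concentration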;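 note: wild-type TIM10 isogenic control strain grown at permissive 25 °C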
tim23-1 inh: growth inhibitors of tim23-1 mutant yeast | S. cerevisiae tim23-1 growth, BacTiter-Glo luminescence, 24 h | inhibition, % at 20 µM | hit rate 1.3% among 330,000;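 active = growth inhibition of the mutant yeast at or above 50%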;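 note: temperature-sensitive mutant grown at 25 °C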
PfHsp90 set2: inhibits growth of yeast expressing Plasmodium falciparum Hsp90. hit rate 0.32% among 310,000. S. cerevisiae expressing PfHsp90, BacTiter-Glo ATP, 48 h; yeast lacking PDR1 and PDR3 efflux regulators. inhibition, % at 9.4 µM;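 active = every replicate shows inhibition above about 80%, whatever the replicate mean, limit read from the data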
V-ATPase pH: alters yeast V-ATPase proton transport. hit rate 0.37% among 350,000. AID 504577. response, % at 10 µM. S. cerevisiae, pHLuorin cytosolic pH fluorescence; in the data active = response mostly above about 7.3%, no sharp cut-off; inactive = mostly below about 5.4%; note: actives read high
tim10-1 conf: confirmation of tim10-1 mutant yeast growth inhibitors | AID 463213 | S. cerevisiae tim10-1 ts strain growth, BacTiter-Glo, 24 h | inhibition, % at 20 µM | shares compounds with tim10-1 inh | hit rate 56% among 7,400;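 active = inhibition of yeast growth at or above a set limit in either of two repeat tests at 20 µM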;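 note: tim10-1 mutant grown at permissive 25 °C to find synthetic lethal compounds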
tim10 confirm: TIM10 yeast growth inhibition, confirmed; shares compounds with TIM10 inh; S. cerevisiae tim10 strain growth, BacTiter-Glo luminescence, 24 h; inhibition, % at 10 µM; hit rate 63% among 4,600;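 active = inhibition of yeast growth at or above a set limit in either of two replicates at 10 µM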; note: this counterscreen used the strain with wild-type TIM10
tim23-1 confirm: confirmation of tim23-1 mutant yeast growth inhibitors. shares compounds with tim23-1 inh. S. cerevisiae tim23-1 growth, BacTiter-Glo luminescence, 24 h. inhibition, % at 20 µM. hit rate 83% among 4,400. AID 463218;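 active = inhibition above about 39% in either of two replicate wells at 20 µM, limit read from the data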;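 note: temperature-sensitive tim23-1 mutant grown at 25 °C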
VATPase regulator: yeast V-ATPase proton transport regulation. shares compounds with V-ATPase pH. S. cerevisiae pHLuorin cytosolic pH. response, % at 10 µM. hit rate 2% among 980. AID 602197; in the data active = response above about 24%
Hits are given with their value; – = inactive; · = no result given.

SMILES	tim10-1 inh	TIM10 inh	tim23-1 inh	PfHsp90 set2	V-ATPase pH	tim10 confirm	others
O=C(COc1ccc(Cl)cc1Cl)N/N=C/CCc1ccccc1	–	–	–	–	–	·
CC(C)OC(=O)CSc1nc2cccnc2n1C1CCCCC1	–	–	–	–	–	·	tim10-1 conf=–
O=C(Nc1ccccc1N1CCOCC1)c1ccc([N+](=O)[O-])o1	80	90	70	109	25	94	tim10-1 conf=80;tim23-1 confirm=71;VATPase regulator=90
C[C@@H]1CN([C@@H](C)CO)C(=O)CCCn2nncc2CO[C@@H]1CN(C)S(=O)(=O)c1cccc(F)c1	·	·	·	·	–	·
Nc1ccc2c(c1)C(=O)C(=O)c1ccccc1-2	92	94	73	–	–	99	tim10-1 conf=92;tim23-1 confirm=69
O=C(c1ccc(Cl)cc1)[C@@H]1[C@@H]2C(=O)N(c3ccccc3)C(=O)[C@@H]2C2c3ccccc3C=NN21 (some centres not stated)	40	–	–	–	10	·	tim10-1 conf=–;VATPase regulator=–
CCOc1cccc(/C=C(\C#N)C(=O)NC2CC2)c1	42	51	77	–	–	51	tim10-1 conf=51;tim23-1 confirm=62
O=C(NNC(=S)NCc1ccccc1)c1ccccc1OC(F)F	–	–	–	–	–	·
CCCCOc1cccc(-c2nnc(N)s2)c1	53	–	52	–	–	·	tim10-1 conf=36;tim23-1 confirm=50
Cc1ccc(Cl)cc1NC(=S)N(Cc1cccs1)C1CCCC1	–	–	–	·	–	·
O=C(Nc1ccc(Cl)cc1)ON=C1CCCC1	43	82	64	–	–	–	tim10-1 conf=–;tim23-1 confirm=41
Oc1ccc(-c2nnc(-c3ccc(O)cc3)nn2)cc1	–	–	–	·	–	·
O=[N+]([O-])c1cc(/C=N/Nc2nc(N3CCCCC3)nc(N3CCCCC3)n2)ccc1O	49	52	50	–	–	–	tim10-1 conf=39;tim23-1 confirm=52
CCOC(=O)C1=C(C)NC(=S)NC1c1ccsc1 (configuration not stated)	–	–	–	–	–	·
COc1ccc(N2C(=O)CSC23C(=O)N(CC(=O)NC2CCCC2)c2ccccc23)cc1 (configuration not stated)	–	–	–	–	–	·
COc1ccc2[nH]cc(CCNC(=O)C3CCCCC3)c2c1	–	–	–	–	–	·
Cc1cc(NC(=O)Nc2cccc(Cl)c2)n(-c2ccccn2)n1	54	–	70	–	–	·	tim10-1 conf=41;tim23-1 confirm=76
CCc1nc2ccccc2c(C(=O)Oc2cccc3cccnc23)c1C	–	–	–	–	–	·
O=C1CCC([N+](=O)[O-])C(c2cc3c(cc2Cl)OCO3)N1 (configuration not stated)	–	–	–	–	–	·
O=C(c1ccc([N+](=O)[O-])o1)N1CCN(c2nc3c(Cl)cccc3s2)CC1	–	56	–	–	10.0	85	VATPase regulator=23
CCOC(=O)c1c(N)sc2c(NC(C)=O)cccc12	–	–	–	–	–	·
S=C(NCC1CCCO1)N1CCN(c2nc(-c3ccc(Cl)cc3)cs2)CC1 (configuration not stated)	51	40	50	–	–	43	tim10-1 conf=39;tim23-1 confirm=52
COc1ccc(C2=NNC(c3ccco3)=Nc3ccc(F)cc32)cc1	–	–	–	–	–	·
O=C(NCc1nnc(SCC(=O)N2CCN(c3ccccc3)CC2)o1)c1ccc(F)cc1	–	–	–	–	–	·
COC(=O)/C(=C1/Oc2cc(C)oc(=O)c2S1)C(F)(F)F	57	41	62	–	–	41	tim10-1 conf=39;tim23-1 confirm=69
SMILES	tim10-1 inh	TIM10 inh	tim23-1 inh	PfHsp90 set2	V-ATPase pH	tim10 confirm	others
NNc1nc(-c2ccccc2)cc(-c2ccccc2)n1	43	49	55	–	–	–	tim10-1 conf=48;tim23-1 confirm=56
Cc1cccc(NCCC(=O)c2ccc([N+](=O)[O-])cc2)c1C	40	–	–	·	96	·	tim10-1 conf=38;VATPase regulator=–
CCOC(=O)c1c(N)sc2c(O)c(Br)ccc12	50	53	52	–	–	47	tim10-1 conf=50;tim23-1 confirm=–
COc1cc(/C=C/C(=O)c2ccc(Cl)s2)cc(OC)c1O	62	43	67	–	–	44	tim10-1 conf=59;tim23-1 confirm=53
COCCN(C(=O)COC(=O)c1ccc(-c2ccccc2)cc1)c1c(N)n(Cc2ccccc2)c(=O)[nH]c1=O	·	·	·	–	–	·
O=C(Nc1nc(-c2ccco2)c(-c2ccco2)s1)C1CCC1	45	46	66	–	–	48	tim10-1 conf=59;tim23-1 confirm=60
CCOC(=O)Cn1c(=O)cc(C)c2ccccc21	–	–	–	–	–	·	VATPase regulator=–
COc1ccc(/C=N\NC(=S)SCN2C(=O)C3CCC(C)(C2=O)C3(C)C)cc1 (configuration not stated)	49	52	52	–	–	–	tim10-1 conf=40;tim23-1 confirm=51
Cc1cc(NC(=O)CCSc2ccccc2)no1	–	–	–	–	–	·
Cc1ccsc1CN1CC(=O)N(c2c(C)cccc2C)C1=S	45	–	–	·	7.4	·	tim10-1 conf=36;VATPase regulator=–
COc1ccccc1NS(=O)(=O)c1cc(C(=O)N2CCCC2)ccc1F	–	–	–	·	–	·
COc1ccc(/C=C/C(=O)c2ccc(Cl)s2)cc1O	53	68	69	–	–	44	tim10-1 conf=54;tim23-1 confirm=81
Cc1c(-c2ccc(F)cc2)nc(N)c(C#N)c1-c1cccs1	–	–	–	·	–	·
COc1ccc(Cl)cc1NC(=S)NCCSc1ccc(C)cc1	49	–	–	–	7.6	·	tim10-1 conf=40;VATPase regulator=–
CCCN(C(=O)CSc1nnc2ccccn12)C1CCS(=O)(=O)C1 (configuration not stated)	–	–	–	·	–	·
O=C1Cc2c([nH]c3ccc([N+](=O)[O-])cc23)-c2ccccc2N1	·	·	·	–	–	·
Cc1ccc2c(c1)/C(=C/c1ccc(F)cc1)C(=O)N2	58.8	65.6	61.6	–	–	77.1	tim10-1 conf=71.3;tim23-1 confirm=50.1
Cc1ccc(C(=O)CCC(=O)Nc2ncccc2C)cc1	–	–	–	–	–	·
CCC1(c2ccccc2)NC(=O)N(CC(=O)Nc2cc(S(=O)(=O)N3CCCCC3)ccc2OC(C)C)C1=O (configuration not stated)	–	–	–	–	–	·
Cc1[nH]nc2c1C(c1cc(Br)cs1)C(C#N)=C(N)O2 (configuration not stated)	53	–	61	–	–	·	tim10-1 conf=35;tim23-1 confirm=45
COc1ccc(Nc2nc(C(=O)NCc3ccco3)cs2)cc1	–	–	–	–	–	·
CCC1CCCCN1C(=O)CCNS(=O)(=O)c1ccc2c(c1)oc(=O)n2C (configuration not stated)	–	–	–	–	–	·
COc1ccc(C(=O)NNC(=O)c2ccccn2)cc1	52	–	51	–	–	·	tim10-1 conf=40;tim23-1 confirm=42
CCc1ccc(-c2cc3c(=O)n(CC(=O)NCCCN4CCN(CC)CC4)nc(C)n3n2)cc1	–	–	–	–	–	·
Cc1nn(-c2ccccc2)c(C)c1NC(=O)COC(=O)c1cc(Br)ccc1O	–	–	–	–	–	·
